Assay results from PubChem BioAssay (NCATS).
Records with an inconclusive call do not appear. Active and inactive are the calls of the source. The call rests on the fitted dose curve; in most records, active means well fitted inhibition curve with a large enough effect; inconclusive means small, poorly fitted or top-dose-only effect; inactive means flat fitted curve, though single readings scatter.

System: CRL-7250
Assay: qHTS assay to identify novel small-molecules to repurpose for Merkel cell carcinoma treatment (AID 1296009); further: nearly all actives have a fitted effect of over 60% in size
Details: MCC and control cell lines, CellTiter-Glo viability, 72 h; series mostly up to 92 µM; activity change, negative = cytotoxicity: at the top concentration
Procedure, shortened: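 Cell viability measured by CellTiter-Glo following 72 hr compound treatment at 37 degree celsius, with NPC and MIPE libraries tested in 8- and 11-point concentration series.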

SMILES	outcome
CC1CCC2(OC1)OC1CC3C4CC=C5CC(O)CC(O[C@@H]6OC[C@@H](O)[C@H](O)[C@H]6O)C5(C)C4CCC3(C)C1(O)C2C (stereo not given in full)	inactive [at 17.4 µM]
NC(=O)c1cccc(-c2cc(O)cc(OC(=O)NC3CCCCC3)c2)c1	inactive [at 17.4 µM]
C[C@@H]1CC[C@]2(C(=O)O[C@@H]3O[C@H](CO)[C@@H](O)[C@H](O)[C@H]3O)CC[C@]3(C)C(=CCC4[C@@]5(C)C[C@@H](O)[C@H](O)[C@](C)(C(=O)O)C5CC[C@]43C)[C@@H]2[C@]1(C)O (stereo not given in full)	inactive [at 17.4 µM]
CC(NCc1ccc(OCc2cccc(F)c2)cc1)C(N)=O (stereo not given)	inactive
C=CC1C(O[C@@H]2O[C@H](CO)[C@@H](O)[C@H](O)[C@H]2O)OC=C(C(=O)OC)C1CC(=O)O (stereo not given in full)	inactive [at 17.4 µM]
CC(C)(O)C1OC1C1=CC(=O)C2(C)OC2C1O (stereo not given)	inactive
CC1OC(OC2C(OC3C(O[C@H]4CC[C@@]5(C)C(CC[C@]6(C)C5CC=C5C7CC(C)(C)CC(O)[C@]7(C)CC[C@]56C)C4(C)C)OC(C(=O)O)C(O)C3O)OCC(O)C2O)C(O)C(O)C1O (stereo not given in full)	inactive [at 9.27 µM]
COC1CC(O[C@H]2CC[C@@]3(C)C(=CC[C@]4(O)C3[C@H](OC(C)=O)[C@@H](OC(=O)c3ccccc3)[C@]3(C)[C@@H](C(C)=O)CC[C@@]34O)C2)OC(C)C1OC1CC(OC)C(OC2CC(OC)C(OC3OC(C)C(OC4OC(CO)C(O)C(O)C4O)C(OC)C3O)C(C)O2)C(C)O1 (stereo not given in full)	inactive [at 9.27 µM]
CC1(C)CC[C@]2(C(=O)O[C@@H]3O[C@H](CO)[C@@H](O)[C@H](O)[C@H]3O)CC[C@]3(C)C(=CCC4[C@@]5(C)C[C@@H](O)[C@H](O)[C@](C)(C=O)C5CC[C@]43C)[C@@H]2[C@@H]1O (stereo not given in full)	inactive [at 17.4 µM]
CCCC(N[C@@H](C)C(=O)N1[C@H](C(=O)O)C[C@@H]2CCCC[C@@H]21)C(=O)OCC (stereo not given in full)	inactive
